In ChEMBL document CHEMBL2218924, “A broad activity screen in support of a chemogenomic map for kinase signalling research and drug discovery” (Biochem J, 2013):

What was measured:
[1] = target: Platelet-derived growth factor receptor alpha (Homo sapiens) (UniProt P16234); conditions: at 1 µM
[2] = target: Platelet-derived growth factor receptor alpha (Homo sapiens) (UniProt P16234); conditions: at 10 µM
[3] = target: Platelet-derived growth factor receptor beta (Homo sapiens) (UniProt P09619); conditions: at 1 µM
Sequence of Platelet-derived growth factor receptor beta (Homo sapiens) (P09619 whole entry): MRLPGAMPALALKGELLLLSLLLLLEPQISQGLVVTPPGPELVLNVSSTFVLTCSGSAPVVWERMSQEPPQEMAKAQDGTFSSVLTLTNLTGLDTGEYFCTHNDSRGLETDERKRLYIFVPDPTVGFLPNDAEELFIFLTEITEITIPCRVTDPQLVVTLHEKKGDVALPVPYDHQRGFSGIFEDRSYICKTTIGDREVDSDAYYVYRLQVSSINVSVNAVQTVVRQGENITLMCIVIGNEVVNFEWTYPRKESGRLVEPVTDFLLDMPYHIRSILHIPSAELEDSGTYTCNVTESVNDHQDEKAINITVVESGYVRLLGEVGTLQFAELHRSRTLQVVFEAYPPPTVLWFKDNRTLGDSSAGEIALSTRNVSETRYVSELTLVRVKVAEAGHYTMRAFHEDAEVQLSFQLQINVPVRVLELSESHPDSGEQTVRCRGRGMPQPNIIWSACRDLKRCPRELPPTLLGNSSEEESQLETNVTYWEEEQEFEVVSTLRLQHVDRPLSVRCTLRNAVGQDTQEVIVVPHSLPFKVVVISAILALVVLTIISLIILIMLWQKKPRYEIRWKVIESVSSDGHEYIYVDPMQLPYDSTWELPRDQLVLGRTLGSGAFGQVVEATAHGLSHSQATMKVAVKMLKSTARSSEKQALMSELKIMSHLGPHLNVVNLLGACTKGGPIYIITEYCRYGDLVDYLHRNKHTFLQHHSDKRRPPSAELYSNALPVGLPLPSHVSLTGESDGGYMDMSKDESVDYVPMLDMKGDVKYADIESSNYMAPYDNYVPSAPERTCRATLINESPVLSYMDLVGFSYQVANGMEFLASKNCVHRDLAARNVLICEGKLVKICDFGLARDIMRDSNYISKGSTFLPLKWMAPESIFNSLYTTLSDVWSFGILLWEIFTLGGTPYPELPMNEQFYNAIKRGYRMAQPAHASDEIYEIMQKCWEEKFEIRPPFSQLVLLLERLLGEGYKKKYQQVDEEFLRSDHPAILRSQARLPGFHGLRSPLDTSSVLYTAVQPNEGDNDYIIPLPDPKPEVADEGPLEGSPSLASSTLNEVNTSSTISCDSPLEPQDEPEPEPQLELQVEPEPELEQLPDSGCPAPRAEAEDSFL

[4] = target: Platelet-derived growth factor receptor beta (Homo sapiens) (UniProt P09619); conditions: at 10 µM
[5] = target: T1, 3-phosphoinositide-dependent protein kinase 1 (Homo sapiens) (UniProt O15530); conditions: at 1 µM
T1 sequence (whole entry): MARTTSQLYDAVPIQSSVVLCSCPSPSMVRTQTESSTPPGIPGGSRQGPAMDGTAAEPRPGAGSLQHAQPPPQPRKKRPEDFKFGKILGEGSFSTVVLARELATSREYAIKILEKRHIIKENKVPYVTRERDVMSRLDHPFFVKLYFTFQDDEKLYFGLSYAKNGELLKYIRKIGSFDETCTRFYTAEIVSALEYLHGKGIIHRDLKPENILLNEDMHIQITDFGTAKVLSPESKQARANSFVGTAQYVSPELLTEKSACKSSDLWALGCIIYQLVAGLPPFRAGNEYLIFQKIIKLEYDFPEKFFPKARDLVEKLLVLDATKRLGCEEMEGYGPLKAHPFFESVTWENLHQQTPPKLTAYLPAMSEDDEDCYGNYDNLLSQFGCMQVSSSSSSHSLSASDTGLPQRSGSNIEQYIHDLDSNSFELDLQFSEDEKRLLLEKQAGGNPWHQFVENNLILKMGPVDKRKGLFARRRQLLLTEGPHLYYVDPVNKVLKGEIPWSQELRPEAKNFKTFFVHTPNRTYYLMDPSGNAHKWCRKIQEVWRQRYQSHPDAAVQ

[6] = target: T1, 3-phosphoinositide-dependent protein kinase 1 (Homo sapiens); conditions: at 10 µM
[7] = target: cAMP-dependent protein kinase catalytic subunit alpha (Homo sapiens) (UniProt P17612); conditions: at 1 µM
[8] = target: cAMP-dependent protein kinase catalytic subunit alpha (Homo sapiens) (UniProt P17612); conditions: at 10 µM
[9] = target: RAC-gamma serine/threonine-protein kinase (Homo sapiens) (UniProt Q9Y243); conditions: at 1 µM
[10] = target: RAC-gamma serine/threonine-protein kinase (Homo sapiens) (UniProt Q9Y243); conditions: at 10 µM
[11] = target: Protein kinase C alpha type (Homo sapiens) (UniProt P17252); conditions: at 1 µM
[12] = target: Protein kinase C alpha type (Homo sapiens) (UniProt P17252); conditions: at 10 µM
[13] = target: Protein kinase C beta type (Homo sapiens) (UniProt P05771); conditions: at 1 µM
Sequence of Protein kinase C beta type (Homo sapiens) (P05771 2-671 limits assumed): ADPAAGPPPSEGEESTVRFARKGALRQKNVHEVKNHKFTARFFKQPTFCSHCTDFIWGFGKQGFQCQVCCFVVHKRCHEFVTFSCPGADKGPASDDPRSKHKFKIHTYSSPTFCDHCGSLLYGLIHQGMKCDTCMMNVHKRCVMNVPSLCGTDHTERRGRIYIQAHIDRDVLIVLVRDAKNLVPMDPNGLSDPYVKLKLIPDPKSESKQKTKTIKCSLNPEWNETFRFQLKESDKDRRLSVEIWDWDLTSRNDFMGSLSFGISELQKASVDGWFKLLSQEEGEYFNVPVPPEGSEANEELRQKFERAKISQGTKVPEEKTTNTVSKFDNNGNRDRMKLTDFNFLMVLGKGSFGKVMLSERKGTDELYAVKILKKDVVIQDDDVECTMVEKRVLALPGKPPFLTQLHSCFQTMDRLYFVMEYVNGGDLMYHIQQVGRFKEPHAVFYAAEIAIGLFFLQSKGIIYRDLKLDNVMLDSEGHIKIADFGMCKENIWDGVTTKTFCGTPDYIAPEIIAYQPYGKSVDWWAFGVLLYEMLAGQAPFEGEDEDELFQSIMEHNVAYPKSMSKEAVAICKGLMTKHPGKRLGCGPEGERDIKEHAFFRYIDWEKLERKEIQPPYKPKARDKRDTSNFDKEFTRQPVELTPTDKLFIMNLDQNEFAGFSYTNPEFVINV

[14] = target: Protein kinase C beta type (Homo sapiens) (UniProt P05771); conditions: at 10 µM
[15] = target: Protein kinase C beta type (Homo sapiens) (UniProt P05771); conditions: at 1 µM; remark: listed apart in the source
[16] = target: Protein kinase C beta type (Homo sapiens) (UniProt P05771); conditions: at 10 µM; remark: listed apart in the source
[17] = target: Protein kinase C gamma type (Homo sapiens) (UniProt P05129); conditions: at 1 µM
[18] = target: Protein kinase C gamma type (Homo sapiens) (UniProt P05129); conditions: at 10 µM
[19] = target: Protein kinase C delta type (Homo sapiens) (UniProt Q05655); conditions: at 1 µM
Sequence of Protein kinase C delta type (Homo sapiens) (Q05655 whole entry, looked up): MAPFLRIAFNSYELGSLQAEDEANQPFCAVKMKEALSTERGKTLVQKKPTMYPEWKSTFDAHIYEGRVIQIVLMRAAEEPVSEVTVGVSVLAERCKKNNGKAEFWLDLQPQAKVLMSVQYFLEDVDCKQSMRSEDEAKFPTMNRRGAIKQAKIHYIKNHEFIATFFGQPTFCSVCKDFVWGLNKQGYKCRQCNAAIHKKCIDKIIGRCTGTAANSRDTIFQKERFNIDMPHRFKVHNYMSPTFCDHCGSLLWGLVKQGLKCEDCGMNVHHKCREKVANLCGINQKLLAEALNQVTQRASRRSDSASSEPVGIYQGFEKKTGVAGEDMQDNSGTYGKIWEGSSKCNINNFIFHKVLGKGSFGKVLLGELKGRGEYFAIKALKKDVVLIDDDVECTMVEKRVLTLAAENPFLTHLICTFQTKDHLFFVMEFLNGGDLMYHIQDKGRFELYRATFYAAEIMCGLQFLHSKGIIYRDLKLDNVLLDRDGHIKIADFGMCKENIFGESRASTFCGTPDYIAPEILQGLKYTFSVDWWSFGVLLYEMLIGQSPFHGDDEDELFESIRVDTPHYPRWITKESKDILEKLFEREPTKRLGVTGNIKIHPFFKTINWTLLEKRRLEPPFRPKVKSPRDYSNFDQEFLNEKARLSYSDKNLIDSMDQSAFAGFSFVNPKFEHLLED

[20] = target: Protein kinase C delta type (Homo sapiens) (UniProt Q05655); conditions: at 10 µM

Sequence of Platelet-derived growth factor receptor alpha (Homo sapiens) (P16234 whole entry): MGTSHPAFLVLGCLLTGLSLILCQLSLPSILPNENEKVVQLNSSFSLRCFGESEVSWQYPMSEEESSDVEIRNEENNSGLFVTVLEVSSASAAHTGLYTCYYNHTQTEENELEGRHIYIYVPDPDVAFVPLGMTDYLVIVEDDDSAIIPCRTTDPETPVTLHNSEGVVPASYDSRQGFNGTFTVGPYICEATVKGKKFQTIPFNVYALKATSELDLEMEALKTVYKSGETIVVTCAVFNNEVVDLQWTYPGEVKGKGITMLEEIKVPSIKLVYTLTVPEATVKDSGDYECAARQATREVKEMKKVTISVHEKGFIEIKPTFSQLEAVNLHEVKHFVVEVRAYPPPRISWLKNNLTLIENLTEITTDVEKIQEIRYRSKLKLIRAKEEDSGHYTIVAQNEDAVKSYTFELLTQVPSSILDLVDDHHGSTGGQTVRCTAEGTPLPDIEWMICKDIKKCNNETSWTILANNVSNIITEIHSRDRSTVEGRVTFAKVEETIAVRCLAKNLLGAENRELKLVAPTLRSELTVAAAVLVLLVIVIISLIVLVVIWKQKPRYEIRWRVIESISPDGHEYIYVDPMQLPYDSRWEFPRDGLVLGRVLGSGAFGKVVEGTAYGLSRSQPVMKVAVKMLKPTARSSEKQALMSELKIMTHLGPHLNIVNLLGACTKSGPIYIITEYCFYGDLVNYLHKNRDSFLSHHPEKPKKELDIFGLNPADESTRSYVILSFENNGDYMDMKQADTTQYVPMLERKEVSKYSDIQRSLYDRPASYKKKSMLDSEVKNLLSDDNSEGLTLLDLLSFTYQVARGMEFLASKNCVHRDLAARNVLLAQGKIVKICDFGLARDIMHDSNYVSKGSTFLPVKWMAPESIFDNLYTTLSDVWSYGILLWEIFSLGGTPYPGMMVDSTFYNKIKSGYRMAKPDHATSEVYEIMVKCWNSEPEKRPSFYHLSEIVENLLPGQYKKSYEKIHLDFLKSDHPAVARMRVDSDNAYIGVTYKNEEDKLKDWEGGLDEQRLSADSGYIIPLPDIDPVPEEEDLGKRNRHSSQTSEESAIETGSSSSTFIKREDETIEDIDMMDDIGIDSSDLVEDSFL

| Compound | residual activity [1] [%] | residual activity [2] [%] | residual activity [3] [%] | residual activity [4] [%] | residual activity [5] [%] | residual activity [6] [%] | residual activity [7] [%] | residual activity [8] [%] | residual activity [9] [%] | residual activity [10] [%] | residual activity [11] [%] | residual activity [12] [%] | residual activity [13] [%] | residual activity [14] [%] | residual activity [15] [%] | residual activity [16] [%] | residual activity [17] [%] | residual activity [18] [%] | residual activity [19] [%] | residual activity [20] [%] |
| --- | --- | --- | --- | --- | --- | --- | --- | --- | --- | --- | --- | --- | --- | --- | --- | --- | --- | --- | --- | --- |
| CCN(CC)CCCCN1c2ccccc2Oc2ccc(Cl)cc21 | 126 | 104 | 119 | 108 | 131 | 138 | 95 | 147 | 126 | 113 | 112 | 107 | 105 | 98 | 103 | 95 | 117 | 108 | 107 | 111 |
| O=C1NC(=O)/C(=C/c2ccc3c(c2)OC(F)(F)O3)S1 | 127 | 113 | 108 | 116 | 108 | 106 | 102 | 74 | 97 | 83 | 106 | 102 | 134 | 126 | 98 | 102 | 103 | 101 | 107 | 103 |
| COc1ccc(CNc2nc(N(CCO)CCO)nc3c2ncn3C(C)C)cc1 | 101 | 102 | 93 | 100 | 100 | 100 | 93 | 85 | 72 | 69 | 34 | 13 | 87 | 86 | 87 | 79 | 97 | 86 | 60 | 27 |
| O=C1NC(=O)c2c1c1c3ccccc3[nH]c1c1[nH]c3cc(Br)ccc3c21 | 101 | 95 | 89 | 76 | 75 | 29 | 97 | 101 | 75 | 77 | 102 | 103 | 108 | 95 | 104 | 95 | 99 | 100 | 97 | 102 |
| CC(C)n1cnc2/c(=N/c3cccc(Cl)c3)nc(NCCO)[nH]c21 | 105 | 107 | 108 | 113 | 96 | 81 | 96 | 89 | 95 | 76 | 101 | 63 | 104 | 89 | 101 | 100 | 99 | 70 | 96 | 82 |
| CC(=O)O/N=C1\C(=C2\C(=O)Nc3cc(Br)ccc32)Nc2ccccc21 | 102 | 79 | 86 | 52 | 91 | 67 | 86 | 93 | 98 | 79 | 105 | 101 | 122 | 122 | 105 | 94 | 97 | 109 | 98 | 108 |
| COc1cc2ncnc(Nc3ccc(O)c(Br)c3)c2cc1OC | 103 | 78 | 105 | 83 | 97 | 76 | 88 | 90 | 101 | 80 | 107 | 109 | 97 | 83 | 94 | 97 | 102 | 100 | 100 | 81 |
| CO[C@H]1C[C@@H]2CC[C@@H](C)[C@@](O)(O2)C(=O)C(=O)N2CCCC[C@H]2C(=O)O[C@H]([C@H](C)C[C@@H]2CC[C@@H](O)[C@H](OC)C2)CC(=O)[C@H](C)/C=C(\C)[C@@H](O)[C@@H](OC)C(=O)[C@H](C)C[C@H](C)/C=C/C=C/C=C/1C | 111 | 102 | 116 | 114 | 117 | 126 | 112 | 141 | 103 | 98 | 99 | 99 | 107 | 106 | 105 | 103 | 105 | 98 | 98 | 99 |
| Ic1cccc(CSc2nnc(-c3ccncc3)o2)c1 | 104 | 97 | 99 | 97 | 56 | 44 | 99 | 79 | 92 | 74 | 96 | 95 | 107 | 102 | 95 | 92 | 97 | 104 | 100 | 101 |
| CC[n+]1c(/C=C/N(C)c2ccccc2)n(-c2ccccc2)c2ccc(-c3nc4ccccc4s3)cc21 | 117 | 94 | 103 | 125 | 121 | 149 | 110 | 146 | 105 | 65 | 112 | 103 | 103 | 97 | 96 | 92 | 115 | 110 | 100 | 102 |
| COc1ccc(OC)c2c(=S)c3ccccc3[nH]c12 | 109 | 108 | 99 | 102 | 96 | 96 | 87 | 94 | 89 | 84 | 102 | 101 | 89 | 115 | 106 | 97 | 96 | 91 | 103 | 98 |
| COc1cc2ncnc(Nc3ccc(Oc4ccccc4)cc3)c2cc1OC | 79 | 42 | 102 | 83 | 109 | 120 | 92 | 134 | 92 | 106 | 91 | 96 | 120 | 126 | 104 | 104 | 105 | 97 | 103 | 107 |
| O=C1NC(=O)c2cc(Nc3ccc(F)cc3)c(Nc3ccc(F)cc3)cc21 | 115 | 107 | 109 | 95 | 106 | 110 | 100 | 82 | 98 | 65 | 104 | 101 | 107 | 86 | 93 | 103 | 111 | 98 | 97 | 105 |
| CCC(=O)Nc1ccc2ncnc(Nc3cccc(Br)c3)c2c1 | 117 | 91 | 96 | 92 | 111 | 107 | 88 | 102 | 102 | 99 | 100 | 91 | 117 | 99 | 108 | 104 | 109 | 100 | 101 | 113 |
| Nc1n[nH]c2nnc(-c3c(-c4ccccc4)nn4ccccc34)cc12 | 105 | 100 | 97 | 99 | 102 | 94 | 97 | 77 | 99 | 82 | 97 | 91 | 99 | 96 | 102 | 93 | 98 | 98 | 22 | 4 |
| O=Nc1c(-c2c(O)[nH]c3ccccc23)[nH]c2ccccc12 | 87 | 37 | 84 | 26 | 53 | 9 | 90 | 54 | 95 | 64 | 93 | 86 | 93 | 94 | 95 | 102 | 92 | 73 | 85 | 80 |
| CN(C)c1ccc(/C=C2\C(=O)Nc3ccccc32)cc1 | 79 | 14 | 101 | 30 | 114 | 92 | 89 | 86 | 96 | 100 | 103 | 101 | 114 | 112 | 94 | 98 | 113 | 102 | 88 | 101 |
| O=C1Nc2cc(Br)ccc2/C1=C1/Nc2ccccc2/C1=N\O | 30 | 6 | 36 | 11 | 42 | 37 | 89 | 97 | 83 | 83 | 98 | 104 | 100 | 101 | 102 | 95 | 101 | 107 | 112 | 118 |
| Oc1n[nH]c2nnc(-c3c(-c4ccccc4)nn4ccccc34)cc12 | 103 | 110 | 103 | 110 | 85 | 70 | 86 | 101 | 96 | 84 | 102 | 92 | 94 | 98 | 103 | 97 | 96 | 103 | 99 | 95 |
| N#C/C(=C(\N)Sc1ccc(N)cc1)c1ccccc1C(F)(F)F | 112 | 113 | 98 | 102 | 98 | 87 | 79 | 80 | 96 | 86 | 107 | 96 | 114 | 104 | 114 | 99 | 98 | 104 | 99 | 104 |
| Cn1cnc2cc3c(Nc4cccc(Br)c4)ncnc3cc21 | 108 | 79 | 103 | 81 | 106 | 92 | 99 | 75 | 101 | 96 | 101 | 98 | 109 | 85 | 100 | 95 | 103 | 99 | 97 | 100 |
| NC(=O)c1ccc2[nH]c(-c3ccc(Oc4ccc(Cl)cc4)cc3)nc2c1 | 115 | 121 | 107 | 128 | 105 | 107 | 106 | 129 | 106 | 103 | 99 | 90 | 111 | 93 | 95 | 100 | 90 | 108 | 104 | 107 |
| Nc1ccc2ncnc(NCCc3ccc(Oc4ccccc4)cc3)c2c1 | 87 | 43 | 97 | 95 | 104 | 109 | 103 | 124 | 99 | 76 | 103 | 103 | 137 | 113 | 118 | 104 | 87 | 111 | 106 | 111 |
| Cc1nc2cc3nc(-c4cccs4)cnc3cc2n1C | 78 | 15 | 97 | 46 | 109 | 109 | 104 | 106 | 112 | 102 | 111 | 96 | 107 | 105 | 99 | 99 | 110 | 104 | 98 | 106 |
| Cc1ccc(NC2=CC(=O)c3sc(C)nc3C2=O)cc1 | 104 | 112 | 93 | 92 | 99 | 102 | 102 | 106 | 91 | 89 | 106 | 105 | 98 | 88 | 112 | 101 | 102 | 108 | 103 | 102 |
| Oc1c2ccccc2c2c3c(cccc13)N=N2 | 108 | 86 | 99 | 96 | 72 | 19 | 89 | 73 | 89 | 66 | 98 | 73 | 102 | 104 | 108 | 102 | 73 | 30 | 99 | 71 |
